PubChem BioAssay (EPA / NIEHS)
The source made the active and inactive calls. Rule for the calls: active = hit-call score of the fitted dose curve at least 0.9, where 1 is the maximum; inactive = score below 0.9.

Experiments:
[1] = target: Transcription factor E2F1 (Homo sapiens) (UniProt Q01094); assay: ATG_E2F_CIS: Attagene CIS-FACTORIAL HepG2 Assay for human E2F Transcription Factor 1 (AID 2282935); settings: HepG2 Attagene cis-reporter, E2F reporter RNA transcripts; actives raise or lower the signal
Transcription factor E2F1 (Homo sapiens), sequence (Q01094 whole entry, looked up): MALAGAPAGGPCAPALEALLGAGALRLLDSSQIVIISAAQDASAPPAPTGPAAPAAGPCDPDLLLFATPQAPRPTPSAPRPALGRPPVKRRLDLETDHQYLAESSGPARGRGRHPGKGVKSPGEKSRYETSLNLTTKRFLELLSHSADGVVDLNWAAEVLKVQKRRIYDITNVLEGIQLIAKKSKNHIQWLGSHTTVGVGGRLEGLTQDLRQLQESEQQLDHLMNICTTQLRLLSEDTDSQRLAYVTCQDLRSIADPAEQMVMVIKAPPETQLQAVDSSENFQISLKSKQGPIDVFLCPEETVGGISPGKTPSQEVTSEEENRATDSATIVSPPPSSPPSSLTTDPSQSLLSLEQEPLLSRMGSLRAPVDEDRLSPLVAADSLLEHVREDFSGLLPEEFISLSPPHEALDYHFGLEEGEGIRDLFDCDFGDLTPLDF
Outline: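 Cis-element reporter mRNA induction in transiently transfected HepG2, 24 h exposure. Activity fitted in both directions relative to DMSO negative control.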

[2] = ATG_E_Box_CIS: Attagene CIS-FACTORIAL HepG2 Assay for human Enhancer Box (E-box) (AID 2282936); settings: HepG2 E-box cis-reporter transcription, actives raise or lower the signal
Outline: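 Cells: HepG2 (human liver), transient MRTU transfection. Exposure 24 h. RNA → oligo(dT) RT → PCR → 6-FAM label → HpaI → CE. Activity fitted both directions relative to DMSO.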

[3] = ATG_M_61_CIS: Attagene CIS-FACTORIAL HepG2 Assay for M61 Transcription Factor (Internal Marker) (AID 2282937); settings: HepG2 Attagene CIS-FACTORIAL M61 internal marker reporter; actives raise or lower the signal
Outline: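 This endpoint serves as an internal background control within a multiplexed HepG2 cis-reporter panel. Cells are exposed for 24 h; reporter mRNA is amplified, fluorescently labelled and sized by capillary electrophoresis, with DMSO as negative control.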

[4] = ATG_M_19_CIS: Attagene CIS-FACTORIAL HepG2 Assay for M19 Transcription Factor (Internal Marker) (AID 2282939); settings: HepG2 Attagene CIS-FACTORIAL M19 internal marker reporter; actives raise or lower the signal
Outline: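 HepG2, MRTU transient transfection, 24 h dosing. Total RNA → RT-PCR → 6-FAM primer extension → HpaI digest → CE fluorescence. Bidirectional curve fit, DMSO negative control.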

[5] = ATG_ERE_CIS: Attagene CIS-FACTORIAL HepG2 Assay for Estrogen Response Element (ERE) (AID 2282940); settings: HepG2 ERE cis-reporter, Attagene RNA transcript; actives raise or lower the signal
Outline: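 After a 24 h chemical treatment, RNA from reporter-transfected HepG2 cells is reverse-transcribed, PCR-amplified and fluorescently labelled. Fragments separated by capillary electrophoresis give reporter signal; DMSO serves as negative control.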

[6] = ATG_Ets_CIS: Attagene CIS-FACTORIAL HepG2 Assay for human Erythroblast Transformation Specific (ETS) (AID 2282941); settings: HepG2 ETS cis-reporter transcription, actives raise or lower the signal
Outline: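 Steps: transfect HepG2 with multiple reporter units; treat compound 24 h; isolate RNA, DNase-treat, reverse-transcribe; PCR-amplify, label with 6-FAM, digest with HpaI; separate by capillary electrophoresis. Activity fitted both directions versus DMSO.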

[7] = target: Hepatocyte nuclear factor 3-beta (Homo sapiens) (UniProt Q9Y261); assay: ATG_FoxA2_CIS: Attagene CIS-FACTORIAL HepG2 Assay for human Forkhead box A2 (FOXA2) (AID 2282942); settings: HepG2 cis-reporter transcription factor activity, 24 h; actives raise or lower the signal
Hepatocyte nuclear factor 3-beta (Homo sapiens), sequence (Q9Y261 whole entry, looked up): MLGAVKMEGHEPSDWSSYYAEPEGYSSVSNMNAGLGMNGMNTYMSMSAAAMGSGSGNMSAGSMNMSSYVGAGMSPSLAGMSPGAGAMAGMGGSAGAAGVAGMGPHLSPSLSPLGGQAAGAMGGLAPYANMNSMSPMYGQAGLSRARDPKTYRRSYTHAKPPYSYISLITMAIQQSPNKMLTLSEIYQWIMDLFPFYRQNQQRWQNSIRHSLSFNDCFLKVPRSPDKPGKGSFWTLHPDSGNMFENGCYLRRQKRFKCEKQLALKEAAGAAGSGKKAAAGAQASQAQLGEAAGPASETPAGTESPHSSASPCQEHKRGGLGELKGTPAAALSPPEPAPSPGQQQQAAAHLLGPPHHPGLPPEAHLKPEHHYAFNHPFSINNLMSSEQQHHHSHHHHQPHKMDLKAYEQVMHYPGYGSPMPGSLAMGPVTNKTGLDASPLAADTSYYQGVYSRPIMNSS
Outline: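 Cells: HepG2, transient multiplex reporter transfection. Exposure 24 h. Detection: reporter-specific RT-PCR, fluorescent labelling, restriction digest, capillary electrophoresis. Analysis: bidirectional curve fit, DMSO as negative control.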

[8] = ATG_FoxO_CIS: Attagene CIS-FACTORIAL HepG2 Assay for human Forkhead box O (FoxO) (AID 2282943); settings: HepG2 Attagene cis-reporter, FoxO element, mRNA; actives raise or lower the signal
Outline: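 Human hepatoma HepG2 cells carry transiently introduced reporter transcription units controlled by cis promoter elements. Chemical treatment lasted 24 h, and mRNA signal was compared with DMSO.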

[9] = ATG_GATA_CIS: Attagene CIS-FACTORIAL HepG2 Assay for human GATA Binding Protein (AID 2282944); settings: HepG2 GATA cis-element reporter, Attagene multiplex mRNA; actives raise or lower the signal
Outline: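 Cells: HepG2, transiently transfected with cis-regulated reporter transcription units. Exposure: 24 h. Detection: RT-PCR plus capillary electrophoresis of FAM-labeled fragments. Analysis: bidirectional, DMSO as baseline.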

[10] = ATG_EGR_CIS: Attagene CIS-FACTORIAL HepG2 Assay for human Early Growth Response 1 (EGR1) (AID 2282938); settings: HepG2 Attagene CIS-FACTORIAL EGR reporter mRNA; actives raise or lower the signal
Outline: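 HepG2, transient MRTU transfection (cis promoters), 24 h compound. RNA → RT (oligo-dT) → PCR → 6-FAM labelling → HpaI cut → CE fluorescence. Bidirectional fit, DMSO baseline.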

| Structure (SMILES) | outcome [1] | outcome [2] | outcome [3] | outcome [4] | outcome [5] | outcome [6] | outcome [7] | outcome [8] | outcome [9] | AC50 [5] | AC50 [2] | outcome [10] | AC50 [1] | AC50 [4] | AC50 [7] | AC50 [8] |
| --- | --- | --- | --- | --- | --- | --- | --- | --- | --- | --- | --- | --- | --- | --- | --- | --- |
| CC(C)CCCC(C)(C)O | inactive | inactive | inactive | inactive | inactive | inactive | inactive | inactive | inactive |  |  |  |  |  |  |  |
| Cc1ccncc1 | inactive | inactive | inactive | inactive | inactive | inactive | inactive | inactive | inactive |  |  |  |  |  |  |  |
| CC(=O)C1C(=O)C=C(C)OC1=O (stereo not given) | inactive | inactive | inactive | inactive | inactive | inactive |  | inactive | inactive |  |  |  |  |  |  |  |
| CCCCCC(=O)O[C@]1(C(C)=O)CC[C@H]2[C@@H]3CCC4=CC(=O)CC[C@]4(C)[C@H]3CC[C@@]21C | inactive | inactive | inactive | inactive | inactive | inactive |  | inactive | inactive |  |  |  |  |  |  |  |
| CC(=O)OC(C)(C)C1CC=C(C)CC1 (stereo not given) | inactive | inactive | inactive | inactive |  | inactive | inactive | inactive | inactive | 26.1 µM (active) |  |  |  |  |  |  |
| O=[N+]([O-])c1cc(N(CCO)CCO)ccc1NCCO | inactive | inactive | inactive | inactive | inactive | inactive | inactive | inactive | inactive |  |  |  |  |  |  |  |
| [Cu+] | inactive | inactive | inactive | inactive | inactive | inactive | inactive | inactive | inactive |  |  |  |  |  |  |  |
| CN1CCc2cccc3c2[C@H]1Cc1ccc(O)c(O)c1-3 | inactive |  | inactive | inactive |  | inactive | inactive | inactive | inactive | 0.386 µM (active) | 2.76 µM (active) |  |  |  |  |  |
| CN(C)C | inactive | inactive | inactive |  | inactive | inactive | inactive | inactive | inactive |  |  | inactive |  |  |  |  |
| c1ccc2scnc2c1 | inactive | inactive | inactive |  | inactive | inactive |  | inactive | inactive |  |  | inactive |  |  |  |  |
| NC(=O)c1cnccn1 | inactive |  | inactive | inactive | inactive | inactive | inactive | inactive | inactive |  |  | inactive |  |  |  |  |
| OCCN1CCOCC1 | inactive |  | inactive | inactive |  | inactive | inactive | inactive | inactive | 21.4 µM (active) |  | inactive |  |  |  |  |
| CC(=O)Nc1cc(S(=O)(=O)O)cc2cc(S(=O)(=O)O)c(N=Nc3ccccc3)c(O)c12 | inactive | inactive | inactive |  | inactive | inactive |  | inactive | inactive |  |  | inactive |  |  |  |  |
| COc1ccccc1NC(=O)CC(C)=O | inactive | inactive | inactive | inactive |  | inactive | inactive | inactive | inactive |  |  |  |  |  |  |  |
| OC[C@H]1O[C@@H](O[C@H]2[C@H](O)[C@@H](O)[C@H](O)O[C@@H]2CO)[C@H](O)[C@@H](O)[C@H]1O | inactive | inactive | inactive | inactive | inactive | inactive | inactive | inactive | inactive |  |  |  |  |  |  |  |
| C=CCCCCCCCCC(=O)OCC | inactive | inactive | inactive | inactive | inactive | inactive | inactive | inactive | inactive |  |  |  |  |  |  |  |
| O=c1cc[nH]cc1 | inactive |  | inactive | inactive | inactive | inactive | inactive | inactive | inactive |  |  | inactive |  |  |  |  |
| C[C@H](CCC(=O)O)[C@H]1CC[C@H]2[C@@H]3CC[C@@H]4C[C@H](O)CC[C@]4(C)[C@H]3CC[C@]12C |  |  | inactive |  | inactive | inactive |  | inactive | inactive |  | 64.2 µM (active) |  | 25.3 µM (active) | 169 µM (active) |  |  |
| CC=CC(=O)C1=C(C)C=CCC1(C)C | inactive | inactive | inactive | inactive | inactive | inactive | inactive | inactive | inactive |  |  |  |  |  |  |  |
| C[N+](C)(C)CCO | inactive | inactive | inactive | inactive | inactive | inactive | inactive | inactive | inactive |  |  |  |  |  |  |  |
| CCCCCCCCCCCCOC(C)=O | inactive | inactive | inactive | inactive | inactive | inactive | inactive | inactive | inactive |  |  |  |  |  |  |  |
| CCC(=O)OCC=Cc1ccccc1 | inactive | inactive | inactive |  | inactive | inactive |  | inactive | inactive |  |  | inactive |  |  |  |  |
| C=CC(=O)OCC(CO)(COC(=O)C=C)COC(=O)C=C |  |  | inactive | inactive | inactive | inactive |  |  | inactive |  | 22.2 µM (active) |  | 27 µM (active) |  | 123 µM (active) | 13.4 µM (active) |
| CCCCCCCCCCCCOCCOS(=O)(=O)O | inactive |  | inactive | inactive | inactive | inactive | inactive | inactive | inactive |  |  | inactive |  |  |  |  |
| O=C(O)CS | inactive |  | inactive | inactive | inactive | inactive | inactive | inactive | inactive |  |  | inactive |  |  |  |  |
| O=S(=O)(O)c1cc(S(=O)(=O)O)c2c(N=Nc3ccccc3)c(O)ccc2c1 | inactive |  | inactive | inactive |  | inactive | inactive | inactive | inactive |  |  |  |  |  |  |  |
| CCCCCCCCOC(C)=O | inactive |  | inactive |  | inactive | inactive | inactive | inactive | inactive |  |  | inactive |  |  |  |  |
| CC/C(=C(\c1ccccc1)c1ccc(OCCN(C)C)cc1)c1ccccc1 | inactive |  | inactive | inactive |  | inactive | inactive | inactive | inactive |  |  | inactive |  |  |  |  |
| CC1(C)[C@H](C=C(Cl)Cl)[C@H]1C(=O)OCc1cccc(Oc2ccccc2)c1 | inactive |  | inactive | inactive | inactive | inactive | inactive | inactive | inactive |  |  | inactive |  |  |  |  |
